# Laboratory results taken from PubChem BioAssay.
# Calls of active or inactive are those of the source. Unless noted, how the calls were made is not given here.
# Legend:
# [1] = resazurin metabolic signal in HepG2 cells – cell-based, resazurin fluorescence, 24 h, PK04 Diversity Set, profiling panel (AID 1172); details: HepG2 viability, higher = more signal; further: test concentration not given here
# [2] = budding yeast growth changes without added modifier – OD600, strain BY4716, 24 h, basal condition, primary screen (AID 1173); details: S. cerevisiae BY4716 growth, OD600, 24 h; higher = more signal, called active from +8 up or from −8 down
# [3] = viability profiling in MM1S myeloma cells – cell-based, resazurin fluorescence, basal, 24 h, PK04 Diversity Set, profiling panel (AID 1174); details: higher = more signal, called active from +8 up or from −8 down;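 further: MM1S multiple myeloma cell line; test concentration not given here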
# [4] = target: Dihydroorotate dehydrogenase (quinone), mitochondrial (Plasmodium falciparum (isolate 3D7)) (UniProt Q08210); test: inhibition of P. falciparum DHODH – biochemical, C-terminal His tag, absorbance 600 nm, primary screen (AID 1175); details: PfDHODH enzyme, DCIP absorbance 600 nm; higher = more signal, called active from +8 up or from −8 down;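 further: recombinant parasite enzyme with a five histidine tag at its C terminus; test concentration not given here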
# [5] = inhibition of PAO1 biofilm formation – strain PAO1, LB-PBS medium, absorbance 600 nm, primary screen (AID 1176); further: test concentration not given here; details: P. aeruginosa PAO1 growth/biofilm, A600, 12 h; higher = more signal
# [6] = growth modulation of vineyard yeast isolate – strain RM11-1a, OD600, basal, 24 h, primary screen (AID 1177);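 further: cultures grown under basal conditions with no added stressor; test concentration not given here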; details: S. cerevisiae RM11-1a growth, OD600, 24 h; higher = more signal, called active from +8 up or from −8 down
# [7] = growth of efflux-deficient E. coli DRC39 – strain DRC39, OD650, 24 h, E. coli filamentation inducers, primary screen (AID 1178);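 further: growth measured as culture turbidity by optical density at 650 nm; test concentration not given here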; details: E. coli DRC39 acrAB, higher = more signal, called active from +8 up or from −8 down
# [8] = growth of efflux-deficient E. coli DRC39 – strain DRC39, OD650, 48 h, E. coli filamentation inducers, primary screen (AID 1179);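 further: screen aims at cell division blockers that make cells filament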; details: E. coli DRC39 delta-acrAB growth, higher = more signal, called active from +8 up or from −8 down
# [9] = viability profiling in RPMI8226 myeloma cells – cell-based, resazurin fluorescence, basal, 24 h, PK04 Diversity Set, profiling panel (AID 1180); details: higher = more signal;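 further: RPMI8826 multiple myeloma cell line at 5000 cells per well; test concentration not given here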
# [10] = target: E3 ubiquitin-protein ligase XIAP (Homo sapiens) (UniProt P98170); test: small molecules binding XIAP protein – biophysical, small-molecule microarray, fluorescence 635 nm, primary screen (AID 1181); details: higher = more signal;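 further: score merges 667 nm emission and signal to noise over triplicate slides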
# Chain of E3 ubiquitin-protein ligase XIAP (Homo sapiens) (P98170 whole entry, looked up): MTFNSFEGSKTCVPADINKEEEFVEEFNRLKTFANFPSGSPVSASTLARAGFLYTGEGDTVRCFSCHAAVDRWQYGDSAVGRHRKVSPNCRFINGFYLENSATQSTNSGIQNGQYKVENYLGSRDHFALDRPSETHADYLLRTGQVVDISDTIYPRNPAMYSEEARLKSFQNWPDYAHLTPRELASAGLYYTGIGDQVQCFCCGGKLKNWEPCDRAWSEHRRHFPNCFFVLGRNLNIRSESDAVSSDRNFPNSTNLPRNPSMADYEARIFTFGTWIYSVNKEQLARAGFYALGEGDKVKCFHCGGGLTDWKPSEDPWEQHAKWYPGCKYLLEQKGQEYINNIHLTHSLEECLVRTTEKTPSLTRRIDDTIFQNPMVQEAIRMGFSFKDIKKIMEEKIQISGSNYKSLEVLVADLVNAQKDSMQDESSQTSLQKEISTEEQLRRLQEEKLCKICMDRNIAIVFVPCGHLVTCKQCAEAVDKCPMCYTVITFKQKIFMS
# Chain of Dihydroorotate dehydrogenase (quinone), mitochondrial (Plasmodium falciparum (isolate 3D7)) (Q08210 whole entry, looked up): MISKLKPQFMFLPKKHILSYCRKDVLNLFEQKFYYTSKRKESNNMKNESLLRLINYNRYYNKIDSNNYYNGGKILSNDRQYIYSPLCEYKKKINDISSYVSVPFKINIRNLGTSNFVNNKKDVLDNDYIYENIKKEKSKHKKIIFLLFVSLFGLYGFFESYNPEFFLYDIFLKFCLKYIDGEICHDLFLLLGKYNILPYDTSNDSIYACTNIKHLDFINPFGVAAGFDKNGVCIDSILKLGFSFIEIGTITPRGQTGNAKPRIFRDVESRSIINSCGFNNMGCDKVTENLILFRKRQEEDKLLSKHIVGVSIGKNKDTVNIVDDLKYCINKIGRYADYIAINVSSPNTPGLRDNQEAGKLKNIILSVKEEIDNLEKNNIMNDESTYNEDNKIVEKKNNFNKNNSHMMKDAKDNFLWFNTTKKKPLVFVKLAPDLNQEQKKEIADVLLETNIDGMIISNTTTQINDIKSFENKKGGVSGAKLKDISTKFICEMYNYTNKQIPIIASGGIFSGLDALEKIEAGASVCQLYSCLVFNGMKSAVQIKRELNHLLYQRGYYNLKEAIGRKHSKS
Compound,z-score [1],z-score [2],z-score [3],composite z-score [4],z-score [5],z-score [6],z-score [7],z-score [8],z-score [9],composite z-score [10]
CC(C)(C)OC(=O)CC[C@@]12N=C(c3ccc(OCCCO)cc3)O[C@@H]1c1ccccc1N(CCS(=O)(=O)c1ccccc1)C2=O,-0.223,0.508 (inactive),-1.95 (inactive),-0.298 (inactive),0.218 (inactive),1.44 (inactive),1.25 (inactive),1.56 (inactive),-0.835,0.0801
CN(C)C(=O)[C@]1(Cc2ccccc2CN=[N+]=[N-])N=C(c2ccc(OCCCO)cc2)O[C@@H]1c1ccccc1CN=[N+]=[N-],-0.053,-0.868 (inactive),-1.19 (inactive),0.587 (inactive),1.06 (inactive),-0.111 (inactive),0.187 (inactive),-0.719 (inactive),-1.1,0.0015
COc1ccc(NN2C(C(O)c3ccc([N+](=O)[O-])cc3)C=CC3C(=O)N(C4CCCCC4)C(=O)C32)cc1 (stereo not given),0.755,0.136 (inactive),0.0225 (inactive),-0.238 (inactive),0.67 (inactive),0.388 (inactive),-0.637 (inactive),0.523 (inactive),0.907,0.209
CCCC[C@H]1OB(O)C[C@H]2C1=C(COc1ccccc1)C[C@H]1C(=O)N(C)C(=O)[C@H]12,-0.0384,-2.57 (inactive),-0.508 (inactive),-0.514 (inactive),-0.0946 (inactive),-0.798 (inactive),-0.121 (inactive),-0.316 (inactive),-0.59,-0.031
CC(C)(C)OC(=O)CC[C@]1(C(=O)NCC(O)CO)COC(c2ccc(OCCCO)cc2)=N1 (stereo not given in full),0.245,0.525 (inactive),0.198 (inactive),0.563 (inactive),0.826 (inactive),1.51 (inactive),0.116 (inactive),0.0752 (inactive),0.467,-0.181
COc1ccc(CCNC(=O)[C@@H]2c3ccccc3C(=O)N(C3Cc4ccccc4C3)[C@H]2c2ccc(CO)cc2)cc1,0.763,0.594 (inactive),-0.642 (inactive),0.441 (inactive),0.292 (inactive),0.205 (inactive),-0.195 (inactive),0.121 (inactive),-0.303,0.126
CCCC=C(CCC)[C@@H](NC(=O)Oc1ccc(F)cc1)c1ccc(C(=O)OC)cc1,1.01,1.21 (inactive),0.0374 (inactive),0.58 (inactive),0.535 (inactive),1.2 (inactive),-0.0379 (inactive),0.0821 (inactive),-1.94,0.248
COc1ccc(C(=O)O[C@H]2CC[C@]3(C)C4=C(CCC3C2(C)C)[C@]2(C)CC[C@H]([C@H](C)CCCC(C)C)[C@@]2(C)CC4)cc1 (stereo not given in full),1.09,1.77 (inactive),0.873 (inactive),-1.74 (inactive),0.814 (inactive),-1.09 (inactive),1.25 (inactive),1.11 (inactive),1.37,-0.142
COC(=O)c1c(CC[C@@H](CO)NC(=O)N[C@H](Cn2cc(Cc3ccccc3)nn2)C(C)C)oc(C(C)=O)c1C(=O)OC,-0.61,-1.64 (inactive),-0.0537 (inactive),-3.09 (inactive),0.656 (inactive),-0.705 (inactive),1.58 (inactive),0.582 (inactive),-0.193,-0.121
CC(CO)N1C(=O)[C@@H]2C3C(=O)OCCC/C=C\[C@H]3OC23C=CCN(c2ccc4ccccc4c2)C(=O)[C@@H]13 (stereo not given in full),-0.757,-0.55 (inactive),-0.208 (inactive),0.575 (inactive),-0.456 (inactive),0.179 (inactive),0.162 (inactive),0.703 (inactive),-0.0216,-0.0989
COCC(=C=CC[C@H](O)c1ccccc1OCCO)C[C@H](O)c1cc(Cl)cc(Cl)c1O,-1.18,-19 (active),-0.627 (inactive),-9.33 (active),-0.0828 (inactive),-22.2 (active),0.275 (inactive),0.0273 (inactive),-0.207,-0.0559
COC(=O)[C@@]1(Cc2ccc(OC)cc2)[C@H]2c3cc(C(=O)N4CCCC4)n(Cc4ccsc4Br)c3C[C@H]2CN1C(=O)c1ccccc1,-1.78,0.567 (inactive),-8.06 (active),0.276 (inactive),0.576 (inactive),-0.0289 (inactive),-0.0187 (inactive),0.126 (inactive),-4.31,0.244
